Only some compounds are listed: those with a hit (about 0.93% of all), similar ones and a draw of the others.
RPL19A TOR yeast: yeast TOR pathway RPL19A-GFP modulation | percent response vs DMSO, % at 10 µM | S. cerevisiae RPL19A-GFP strain, flow cytometry, 3 h; stronger effect = lower value | 330,000 compounds, 0.3% hits | AID 2025;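 active = percent response vs DMSO below 50%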;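 note: median channel GFP fluorescence of the barcoded RPL19A-GFP strain; ratio of sample median GFP to plate DMSO average so 100% = DMSO; lower means less RPL19A-GFP as with rapamycin TOR inhibition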
AGP1-GFP MLPCN: alters AGP1-GFP fluorescence in TOR pathway yeast screen. S. cerevisiae AGP1-GFP multiplex flow cytometry, 3 h; GFP as percent of DMSO wells. GFP response vs DMSO, % at 10 µM. 320,000 compounds, 0.02% hits;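 active = GFP response relative to DMSO above a set limit, near screen average plus 3 SD, cut at about 150% in these data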;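 note: median GFP channel fluorescence of the gated AGP1 strain per well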
LAP4 TOR yeast: modulators of TOR pathway LAP4-GFP in S. cerevisiae | S. cerevisiae LAP4-GFP multiplex, flow cytometry GFP, 3 h; median GFP as percent of DMSO wells | GFP response vs DMSO, % at 10 µM | 320,000 compounds, 0.34% hits;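 active = GFP response vs DMSO above a set limit, about the screen mean plus 3 SD, cut at about 150% in these data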
MEP2-GFP yeast: yeast TOR pathway MEP2-GFP modulation. S. cerevisiae MEP2-GFP strain, flow cytometry GFP, 3 h; 100% = DMSO control level. GFP response vs DMSO, % at 10 µM. 330,000 compounds, 0.51% hits;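 active = GFP response versus DMSO above a set limit, roughly screen mean plus 3 SD, cut at about 180% in these data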;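 note: median GFP fluorescence of the barcode-gated MEP2-GFP cells per well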
CIT2-GFP yeast: alters CIT2-GFP fluorescence in TOR pathway yeast screen; 320,000 compounds, 0.065% hits; S. cerevisiae CIT2-GFP strain, flow cytometry, 3 h; 100 means same as DMSO wells; GFP response vs DMSO, % at 10 µM; AID 2029;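 active = GFP response relative to DMSO above a set limit, near the screen mean plus 3 SD, cut at about 150% in these data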;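 note: ratio of well median GFP fluorescence to mean of DMSO wells on the plate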
LAP4 cherry2: second confirmation of modulators of TOR reporter LAP4-GFP in yeast; shares compounds with LAP4 TOR yeast; S. cerevisiae LAP4-GFP strain, flow cytometry GFP, 3 h; GFP response vs DMSO, % at 10 µM; 590 compounds, 20% hits;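 active = GFP signal as percent of the solvent control above about 150%, meaning raised reporter expression, limit read from the data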;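 note: ratio of well median GFP fluorescence to plate DMSO mean so 100% = DMSO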
MEP2-GFP pick2: reconfirmed MEP2-GFP TOR pathway modulator in yeast. shares compounds with LAP4 TOR yeast. S. cerevisiae MEP2-GFP strain, flow cytometry GFP, 3 h. GFP response vs DMSO, % at 10 µM. 590 compounds, 10% hits;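 active = GFP signal above 150% of the solvent control wells, that is a rise of more than half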;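 note: median channel GFP fluorescence of all gated yeast cells per well; ratio of median GFP to plate DMSO average so 100% = DMSO level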
RPL19A-GFP pick2: reconfirmed modulator of RPL19A-GFP TOR reporter in yeast; shares compounds with LAP4 TOR yeast; GFP response vs DMSO, % at 10 µM; S. cerevisiae RPL19A-GFP strain, flow cytometry GFP, 3 h; stronger effect = lower value; 100% means same as DMSO wells; 590 compounds, 3% hits;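 active = under 65% GFP response relative to DMSO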;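 note: median GFP channel fluorescence per well over the all cells gate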
CIT2 GFP CP2: second confirmation of modulators of TOR reporter CIT2-GFP in yeast. S. cerevisiae CIT2-GFP strain, flow cytometry GFP, 3 h; DMSO control wells read 100%. GFP response vs DMSO, % at 10 µM. AID 2624. shares compounds with LAP4 TOR yeast. 590 compounds, 8% hits;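 active = GFP response vs DMSO above about 150%, limit read from the data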;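 note: median green fluorescence per well over all gated yeast cells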
AGP1-GFP pick2: reconfirmed modulator of AGP1-GFP TOR reporter in yeast. AID 2643. S. cerevisiae AGP1-GFP strain, flow cytometry GFP, 3 h. percent response vs DMSO, % at 10 µM. 590 tested, under 10 active. shares compounds with LAP4 TOR yeast;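 active = over 150 percent of DMSO response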;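 note: median GFP channel fluorescence over all cells without mother daughter split; sample median GFP divided by mean DMSO control so 100% equals DMSO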
s288c autofluor: yeast s288c autofluorescence artifact, counter-screen. S. cerevisiae s288c, 520 nm autofluorescence, flow cytometry, 3 h; stronger effect = higher value; zero means same as solvent-only cells. shares compounds with LAP4 TOR yeast. fluorescence change (kMESF span) at 33 µM. 610 tested, under 10 active;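 active = fluorescence span over the dose series, or activity score, above about 33, limit read from the data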
Yeast autofl DR: yeast s288c autofluorescence artifact in dose response; shares compounds with LAP4 TOR yeast; S. cerevisiae s288c parental, compound autofluorescence, flow cytometry, 3 h; fluorescence change (span) at 33 µM; 110 tested, under 10 active; AID 488829;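 active = fluorescence change span, or the activity score built from it, above 25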
TORC1 bypass gr: compounds blocking wildtype yeast growth but not TORC1 bypass cells; shares compounds with LAP4 TOR yeast; S. cerevisiae BY4741 spot growth rating, 48-72 h; stronger effect = lower value; growth rating (0-3) at 30 µM; 120 tested, under 10 active;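 active = growth rating at most 1 for wild type yeast while the TORC1 bypass strain still grows fully, rated 3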
The depositor's hits bear a star; . = no result shown; [ ] = another dose, or the depositor's remark.

SMILES | RPL19A TOR yeast | AGP1-GFP MLPCN | LAP4 TOR yeast | MEP2-GFP yeast | CIT2-GFP yeast | LAP4 cherry2 | MEP2-GFP pick2 | RPL19A-GFP pick2 | CIT2 GFP CP2 | AGP1-GFP pick2 | s288c autofluor | others
Cc1ccc(NC(=O)CSCC(=O)NNC(=O)c2nn(C)c(=O)c3ccccc23)cc1 | 94 | 95 | 94 | 99 | 98 | . | . | . | . | . | .
O=C(/C=C/c1ccccc1Cl)c1ccccc(=O)c1O | 63 | 33 | 146 | 160 | 95 | 162* | 222* | 76 | 145 | 77 | 16
O=C1C=C(Nc2ccc(Cl)cc2)C(=O)N1c1ccc(Cl)cc1 | 101 | 96 | 98 | 100 | 101 | 96 | 96 | 99 | 104 | 97 | 0.2
COc1ccc(C(C(=O)NCCC(C)C)N(CCO)C(=O)c2snc(C(N)=O)c2N)cc1 (stereo not drawn) | 104 | 103 | 96 | 99 | 106 | . | . | . | . | . | .
Cc1ccc2[nH]cc(S(=O)(=O)c3ccc(C)c(C)c3)c(=O)c2c1 | 99 | 103 | 99 | 101 | 102 | . | . | . | . | . | .
O=C1ON=C(c2ccccc2)/C1=C/c1ccc(-c2ccccc2[N+](=O)[O-])o1 | 86 | 86 | 179* | 91 | 88 | 150* | 117 | 100 | 106 | 98 | 0.6
Cc1cccc(C(=O)NNC(=S)NC(=O)c2ccccc2)c1 | 109 | 111 | 155* | 100 | 105 | . | . | . | . | . | 0.9
Cc1cccc(C)c1NC(=O)c1nc(S(=O)(=O)Cc2ccccc2)ncc1Cl | 94 | 72 | 84 | 112 | 101 | . | . | . | . | . | .
COc1c(OC(C)=O)c(=O)n2c3ccccc3c3ccnc1c32 | 48* | 24 | 95 | 245* | 93 | 91 | 92 | 105 | 109 | 87 | .
N/C(Cc1ccc(Cl)cc1Cl)=N\OC(=O)c1cccs1 | 77 | 47 | 217* | 111 | 130 | 197* | 159* | 84 | 186* | 75 | 1.4
O=c1oc2cc(Oc3c([N+](=O)[O-])cc(C(F)(F)F)cc3[N+](=O)[O-])ccc2c2c1CCCC2 | 70 | 86 | 294* | 91 | 76 | . | . | . | . | . | 0
Cc1ccc(C(c2cc(Cl)c3cccnc3c2O)N2CCN(C)CC2)cc1 (stereo not drawn) | 75 | 67 | 227* | 100 | 88 | . | . | . | . | . | 5.3 | Yeast autofl DR=2.8;TORC1 bypass gr=3
COc1ccc(C(=O)NNC(=O)CSc2nnc(-c3cccnc3)n2C)cc1 | 98 | 96 | 92 | 101 | 100 | . | . | . | . | . | .
CCOc1ccc(NC2=C(Cl)C(=O)N(Cc3ccccc3)C2=O)cc1 | 94 | 95 | 99 | 97 | 89 | . | . | . | . | . | 0.2
COC(=O)c1cc(C(=O)OCC(=O)c2ccc[nH]2)cc([N+](=O)[O-])c1 | 97 | 100 | 114 | 97 | 86 | . | . | . | . | . | .
CCN(CC)c1ccc2cc(-c3nc4ccccc4[nH]3)c(=O)oc2c1 | 112 | 112 | 171* | 200* | 139 | . | . | . | . | . | 4.7
COCCNc1nc(C)cc(-c2cc(C(=O)Nc3ccccc3)on2)n1 | 98 | 89 | 103 | 90 | 93 | 102 | 103 | 100 | 107 | 98 | .
O=C(Cn1cccc1C(=O)c1ccccc1)NCCC1=CCCCC1 | 51 | 23 | 90 | 158 | 98 | 99 | 100 | 98 | 110 | 106 | .
COc1cccc(C(=O)COC(=O)CCC(=O)NC2CCCCC2)c1 | 99 | 93 | 96 | 107 | 101 | . | . | . | . | . | .
COc1cccc2cc(-c3nc4ccccc4o3)c(=O)oc12 | 56 | 67 | 114 | 103 | 85 | 105 | 102 | 60* | 98 | 65 | 0.71
O=c1c2cc(Cl)ccc2nc(-c2ccccc2Cl)n1O | 60 | 76 | 113 | 95 | 75 | 105 | 98 | 100 | 88 | 104 | .
O=[N+]([O-])c1cccnc1S(=O)(=O)c1ccccc1 | 98 | 104 | 128 | 96 | 102 | . | . | . | . | . | .
Cc1ccc(C(C(=O)NCCc2ccccc2)N(C(=O)c2csnn2)C2CC2)cc1 (stereo not drawn) | 95 | 92 | 92 | 102 | 90 | . | . | . | . | . | .
O=c1c2ccccc2nc(/C=C/c2ccc([N+](=O)[O-])o2)n1CCCO | 104 | 81 | 193* | 230* | 179* | 300* | 353* | 143 | 275* | 124 | .
CC(=O)c1ccc(NC(=O)Cn2c3ccccc3c3nc(=O)cc(C)n32)cc1 | 56 | 71 | 92 | 156 | 84 | 100 | 102 | 100 | 97 | 100 | .
SMILES | RPL19A TOR yeast | AGP1-GFP MLPCN | LAP4 TOR yeast | MEP2-GFP yeast | CIT2-GFP yeast | LAP4 cherry2 | MEP2-GFP pick2 | RPL19A-GFP pick2 | CIT2 GFP CP2 | AGP1-GFP pick2 | s288c autofluor | others
Cc1ccc2[nH]cc(C(=O)CN3CCN(C)CC3)c2c1 | 95 | 97 | 101 | 102 | 100 | . | . | . | . | . | .
Cc1ccc2c(c1)nnn2C1CCN(S(=O)(=O)c2ccc(C(=O)N(C)C3CCCCC3)cc2)CC1 | 64 | 29 | 103 | 134 | 104 | 96 | 94 | 100 | 108 | 99 | .
O=C(/C=C/c1ccccn1)c1cc(Br)ccc1O | 69 | 67 | 212* | 80 | 57 | . | . | . | . | . | 1.1
CCN1C(=O)/C(=C\N2CCN(c3ccc(F)cc3)CC2)SC1=S | 100 | 94 | 98 | 96 | 96 | . | . | . | . | . | .
CCN1C(=O)/C(=C\C(=O)c2cccs2)c2cc(Br)ccc21 | 100 | 91 | 196* | 98 | 78 | . | . | . | . | . | 1.6
CC1=C/C(=N\OS(=O)(=O)c2ccccc2)C(C(C)C)=CC1=O | 86 | 75 | 191* | 92 | 60 | 172* | 157* | 96 | 117 | 75 | 1.1
Cc1ccc(C)c(/C=C/C(=O)c2ccccc(=O)c2O)c1 | 91 | 67 | 135 | 96 | 72 | 145 | 168* | 78 | 152* | 82 | 14
O=C(CN1CCN(c2ccccc2F)CC1)c1c[nH]c2ccccc12 | 87 | 110 | 159* | 174 | 94 | 100 | 97 | 99 | 105 | 102 | .
CCN(CC(=O)Nc1ccc2c(c1)OCCO2)C(=O)c1cccc(OCC(C)C)c1 | 100 | 104 | 109 | 105 | 103 | . | . | . | . | . | .

Compound activity: PubChem, NMMLSC
